# Laboratory results published in the supplement of paper PMC5940239.
# Legend:
# [1] = system: Madurella mycetomatis MM55; conditions: 7 days
# [2] = system: Madurella mycetomatis MM55; test: IC90; higher = less potent; conditions: 7 days
# [3] = system: Madurella mycetomatis MM55; test: percent growth relative to solvent control; higher = less inhibition, active = 20 or less; conditions: 100 µM; 7 days
SMILES,IC50 [1],IC90 [2],percent growth [3]
COc1ccc(C2=NN(C3CCCCCC3)C(=O)[C@@H]3CC=CC[C@H]23)cc1OCCCCOc1ccc(-c2nn[nH]n2)cc1,18.6 µM,53.5 µM,-1.09% (active)
O[C@@H](c1cc(C(F)(F)F)nc2c(C(F)(F)F)cccc12)[C@H]1CCCCN1,38.8 µM,71.5 µM,-1.36% (active)
CC(C)=CCC/C(C)=C\CNCCNC1C2CC3CC(C2)CC1C3 (stereo not drawn),10.2 µM,19.8 µM,2.78% (active)
CC(Oc1ccccc1)C(=O)Nc1nc(-c2ccccn2)cs1 (stereo not drawn),10.1 µM,18.5 µM,1.36% (active)
C[C@H](C(N)=O)N1CCCC[C@H]1c1ccc(OCc2cccc(F)c2)cc1,64.2 µM,94.4 µM,2.85% (active)
COc1ccc(C2=NN(C3CCCCCC3)C(=O)C2(C)C)cc1OCCCCOc1ccc(-c2nn[nH]n2)cc1,50.9 µM,90.9 µM,0.849% (active)
COc1ccccc1OCCCCn1c(C2CC2)nc2ccccc21,52.1 µM,92.7 µM,2.84% (active)
O=C(NC1CCN(c2ccnc3ccccc23)C1)c1cccc(C(F)(F)F)c1 (stereo not drawn),61.6 µM,94.8 µM,3.94% (active)
COc1ccc(CCN2CCC(NCc3cccc(N(C)C)c3)CC2)cc1,24.5 µM,51.7 µM,-0.197% (active)
COc1cccc(-c2cc3c(Nc4cccnc4)nccc3[nH]2)c1,51.8 µM,92.5 µM,2.45% (active)
O=C(c1ccco1)N(CCCn1ccnc1)c1nc2c(Cl)cccc2s1,59.1 µM,94 µM,3.24% (active)
O=C(NCCc1ccccc1)c1cc(-c2cccnc2)cnc1NCC1CC1,,92.4 µM,1.69% (active)
Cc1ccc2nc(Cl)c(CNCc3cccs3)cc2c1,37.5 µM,54.5 µM,-0.463% (active)
CC(c1cc(Cl)cc(Cl)c1)N(C)c1ncc2c(N)nc(N)nc2n1 (stereo not drawn),46.5 µM,90.7 µM,5.31% (active)
CN(C)c1cc(NC(=O)Nc2ccccc2)c2ccccc2n1,14.2 µM,59.1 µM,8.07% (active)
Clc1ccc(Cl)c(CO[C@H]2CCCC[C@@H]2n2ccnc2)c1,14.2 µM,67.5 µM,1.03% (active)
Cc1nn(C(=O)Nc2cccc(C(F)(F)F)c2)c(C)c1Sc1ncccn1,68.5 µM,94 µM,1.34% (active)
OCc1ccc(-c2cncc(Nc3cccc(Cl)c3)c2)cc1,63.6 µM,98.2 µM,7.76% (active)
COc1ccc(-c2cnc3cnc(-c4cccc(OC(C)C)c4)cn23)cc1,43.6 µM,95 µM,6.18% (active)

SMILES,IC50 [1],IC90 [2],percent growth [3]
c1ccc(Oc2ccc(-c3cc(CN4CCOCC4)[nH]n3)cc2)cc1,65.4 µM,95.6 µM,3.77% (active)
O=C1N(Cc2cc3ccccc3s2)CC2CN(Cc3ccccc3)CCN12 (stereo not drawn),57.6 µM,91.8 µM,0.636% (active)
Cc1ccc2nc(C)c(-c3ccn(Cc4ccccc4)n3)n2c1,39.8 µM,90.8 µM,2.95% (active)
CCCCc1ccc(C(=O)Nc2nccc3ccccc23)nc1,54.6 µM,86 µM,-1.16% (active)
N=C(N)c1ccc(-c2cc(-c3ccccc3)on2)cc1,52.1 µM,90.2 µM,-0.237% (active)
c1csc(-c2cnc3sc(NCC4CCOCC4)nn23)c1,62.6 µM,95.5 µM,4.52% (active)
CC(C)(C)C1CCC(CC2=C(O)C(=O)c3ccccc3C2=O)CC1 (stereo not drawn),66.8 µM,92.7 µM,-0.835% (active)
c1ccc(C[C@@H]2CN(c3nccc(Oc4ccc(-n5ccnc5)cc4)n3)CCN2)cc1,58.9 µM,91.2 µM,-0.802% (active)
CCCCCCCCCCCCCCCCOP(=O)([O-])OCC[N+](C)(C)C,59.3 µM,90.8 µM,-0.857% (active)
COc1cc(CN2CCC3(C=Cc4ccccc43)CC2)cc2c1OCO2,28 µM,91.5 µM,4.12% (active)
O=C(Nc1ccccc1)c1ccc(-c2cc3ccncc3cc2OC2CCNCC2)s1,54.3 µM,87.4 µM,-5% (active)
CCOc1ccc(-c2nc(CNCCc3ccc(F)cc3)cs2)cc1,10.4 µM,19.6 µM,3.57% (active)
COC(=O)C1=C(C)NC(C)=C(C(=O)OC(C)C)C1c1cccc2nonc12 (stereo not drawn),45.1 µM,87.6 µM,-1.92% (active)
CN1CCN(CCCOc2ncc(Nc3ncc(-c4ccc(C(F)(F)F)c(F)c4)nc3C(N)=O)cn2)CC1,25.7 µM,85.2 µM,-0.0728% (active)
Cc1cc(C)c2cc(C(=O)NC3CCCCCCC3)[nH]c2c1,64.9 µM,94.3 µM,2.52% (active)
COc1ccc(C(=N)N)cc1-c1cn(-c2ccc(C(=N)N)cc2)nn1,56.6 µM,89.2 µM,-3.41% (active)
Cc1nc(-c2ccccn2)nc(N2CCC(Cc3ccccc3)C2)c1Cl (stereo not drawn),5.1 µM,13.7 µM,6.94% (active)
Oc1c(I)cc(I)c2cccnc12,2.55 µM,4.65 µM,-2.46% (active)
Cc1cc(C)n(-c2ccc(NC(=O)C3CCN(Cc4cnc(C)s4)CC3)cc2)n1,48.8 µM,92.5 µM,1.64% (active)
